Source: PubChem BioAssay AID623911 (Vanderbilt High Throughput Screening Facility, 2012)
Hit rate of the full screen: of about 2,100 compounds, about 770 (37%) were called active.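 The calls were made as follows: active = by-eye trace score of 1 for enhancers or -1 for inhibitors, so actives lie on both sides (some results past the limit were not filed as active); inactive = score 0, or 3 fluorescent, or 4 baseline rise.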 The list shows a part of the results.

molecular target: G protein-activated inward rectifier potassium channel 2 (Homo sapiens) + G protein-activated inward rectifier potassium channel 1 (Homo sapiens) (UniProt P48051+P48549); assay: GIRK1/2 thallium flux modulators, retest, confirmation, cell-based, HEK293 rmGlu8/hGIRK1/2, FluoZin-2 (AID 623911); settings: HEK293 rmGlu8/hGIRK1/2, thallium flux FluoZin-2; actives lie on both sides; glutamate co-added at its EC20 level
Sequence (P48051 whole entry, looked up): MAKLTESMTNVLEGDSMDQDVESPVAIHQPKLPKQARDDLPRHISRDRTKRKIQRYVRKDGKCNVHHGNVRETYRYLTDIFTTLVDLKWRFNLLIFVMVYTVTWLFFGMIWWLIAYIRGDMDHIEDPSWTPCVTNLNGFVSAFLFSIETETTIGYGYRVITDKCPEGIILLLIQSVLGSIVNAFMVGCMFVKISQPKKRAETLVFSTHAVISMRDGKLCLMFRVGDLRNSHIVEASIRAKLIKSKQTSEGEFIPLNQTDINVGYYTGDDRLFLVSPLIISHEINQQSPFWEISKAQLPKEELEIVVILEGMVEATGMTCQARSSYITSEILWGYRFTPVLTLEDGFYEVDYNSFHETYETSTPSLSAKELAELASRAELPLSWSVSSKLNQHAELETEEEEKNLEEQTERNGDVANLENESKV
Sequence (P48549 whole entry, looked up): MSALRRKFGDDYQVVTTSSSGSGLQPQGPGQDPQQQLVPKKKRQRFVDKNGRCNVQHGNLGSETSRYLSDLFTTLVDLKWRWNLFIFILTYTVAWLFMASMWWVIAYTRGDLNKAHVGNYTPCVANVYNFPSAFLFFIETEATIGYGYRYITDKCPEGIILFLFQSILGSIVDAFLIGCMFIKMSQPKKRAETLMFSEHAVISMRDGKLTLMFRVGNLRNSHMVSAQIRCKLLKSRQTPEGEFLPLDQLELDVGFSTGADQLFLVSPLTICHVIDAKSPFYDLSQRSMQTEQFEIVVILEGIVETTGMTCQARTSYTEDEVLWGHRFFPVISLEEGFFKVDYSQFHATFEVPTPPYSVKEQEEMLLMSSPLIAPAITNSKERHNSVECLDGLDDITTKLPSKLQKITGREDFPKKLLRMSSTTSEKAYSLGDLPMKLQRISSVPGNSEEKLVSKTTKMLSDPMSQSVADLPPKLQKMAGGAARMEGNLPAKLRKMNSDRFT

Manual score, active:
O=C(c1ccccc1CCc1ccccc1)N1CCN(c2ccccn2)CC1 -1
Cc1ccc(NC(=O)Cc2ccccc2Cl)cc1S(=O)(=O)N(C)C 1
FC(F)(F)c1cccc(NC(=S)NC2CCCC2)c1 1
CCCc1noc2c1/C(=N\O)CC(CC(C)SCC)C2 (centres undefined) -1
O=C(Nc1nnc(-c2ccc3c(c2)CCCC3)o1)c1ccccc1 1
S=C(Nc1cccc(Cl)c1)Nc1ccccc1Oc1ccccc1 1
OC(CN1C2=NCCCN2c2ccccc21)c1ccc(Br)cc1 (centres undefined) -1
C=CCNC(=S)Nc1sc2c(c1C(=O)OCC)CC(C)(CC)OC2 (centres undefined) 1
CCOC(=O)c1c(NC(=O)CSc2nnc(-c3ccncc3)n2Cc2ccco2)sc(C(C)=O)c1C -1
C=CCN(CC=C)C(=S)NC(=O)c1ccc([N+](=O)[O-])cc1 1
O=C(N/N=C\c1ccc(Cl)s1)c1cccs1 1
CCCCOc1ccccc1C1C(C(=O)OC)=C(C)N(C)C(C)=C1C(=O)OC -1
C/C(CC(=O)NCC(C)C)=N\NC(=O)COc1cc(C)c(Br)cc1Br 1
Cc1ccc(/C=N/NC(=S)N2CCOCC2)cc1 1
CCCCN(C)S(=O)(=O)c1ccc(C(=O)Nc2nnc(-c3cccs3)o2)cc1 1
O=C(NNC(=O)c1sccc1-n1cccc1)c1cccc(Cl)c1 1
Cc1ccccc1NC(=S)NC(=O)c1cncc(Br)c1 1
O=C(N/N=C\c1cc(Br)c(Br)o1)c1cncc(Br)c1 1
N=C1/C(=C/c2cccs2)C(=O)N=C2SN=C(SCc3ccccc3)N12 1
Cc1ccc(OCC(=O)Nc2ccc(C)c(S(=O)(=O)N3CCCCC3)c2)c([N+](=O)[O-])n1 1
Cc1[nH]n(-c2cccc3ccccc23)c(=O)c1/C=N/c1sc2c(c1C#N)CCC2 1
CC1(C)CC2CC(C)(CN2c2ncnc3ccccc23)C1 (centres undefined) -1
Cc1onc(-c2ccccc2)c1C(=O)NNC(=S)NC(=O)c1ccc(Br)cc1 1
CCSc1nnc(NC(=O)NC(CC)(C(F)(F)F)C(F)(F)F)s1 1
S=c1[nH]nc(-c2ccco2)n1/N=C/c1ccc(Cl)cc1Cl 1
CN(C)S(=O)(=O)c1cccc(NC(=S)Nc2cc(Cl)cc(Cl)c2)c1 1
O=C(NC(=S)N1CCN(Cc2ccc3c(c2)OCO3)CC1)c1cccc(Br)c1 1
Cc1ccc(C(=O)NNc2nc3ccccc3nc2C(F)(F)F)cc1 1
O=C(Oc1c(Cl)cc(Cl)c2cccnc12)c1ccco1 1
Cc1ccc(NC(=O)CSC(N)=O)cc1Cl 1
O=C(NNC(=O)c1cccs1)Nc1cccc(Cl)c1 1
COc1cc(/C=C2\SC(=S)NC2=O)ccc1OS(=O)(=O)c1ccccc1 1
COc1ccc2c(c1)C(C)=CC(C)(C)N2C(=O)CNCc1ccc2c(c1)OCO2 -1
Cc1ccc(NC(=O)Cc2c(Cl)cccc2Cl)cc1S(=O)(=O)N(C)C 1
CSc1ccccc1NC(=O)Nc1ccccc1 1
CC1CCCC(NC(=O)Nc2cccs2)C1C (centres undefined) 1
N/C(=N/O)c1nc(N2CCCC2)nc(N(c2ccccc2)c2ccccc2)n1 -1
Fc1ccc(CSc2nc3ccccc3[nH]2)c2ccccc12 1

Manual score, inactive:
O=C(CSCc1ccccc1)N=Nc1c(O)[nH]c2ccccc12 0
CS(=O)(=O)c1ccc2nc(NC(=O)C3C4C=CC(C4)C3C(=O)O)sc2c1 (centres undefined) 0
N[C@@H](Cc1ccccc1)c1nnc(SCc2ccccc2F)o1 0
CC1(c2ccccc2)CC(C)(C)N2C(=O)/C(=C3\SC(=S)NC3=O)c3cccc1c32 (centres undefined) 0
CN(c1ccc(OCC(=O)OCC(=O)Nc2ccccc2F)cc1)S(=O)(=O)c1cccs1 0
Cc1ccc(/C=N\NC(=O)c2cc([N+](=O)[O-])cc([N+](=O)[O-])c2)o1 0
COc1ccc2[nH]c(C)c(C(=O)CN3CC(C)OC(C)C3)c2c1 (centres undefined) 0
O=c1sc(N2CCN(c3ccccc3F)CC2)nc2ccsc12 0
Cc1[nH]n(-c2ccc(F)cc2)c(=O)c1/C=N/c1sc2c(c1C#N)CCCC2 3
Cc1cc(=O)n2[nH]c(C)c(-c3ccccc3)c2n1 0.5
Cc1ccc(C2c3c(oc4ccc(Cl)cc4c3=O)C(=O)N2CCCN2CCOCC2)o1 (centres undefined) 0.5
S=C(N/N=C/c1ccccc1)N1CCOCC1 0.5
CCOC(=O)c1ccccc1Nc1cn(C(C)=O)c2ccccc12 -0.5
O=c1[nH]c2ccc(Cl)cc2c(=O)n1Cc1ccco1 0
CCCCn1c(-c2csc(C(C)C)c2)n[nH]c1=S 0
COC(=O)c1sccc1NC(=O)CSc1ccccc1NS(=O)(=O)c1cc(Cl)ccc1Cl 0
CC1CCN(c2c([N+](=O)[O-])c(=O)oc3ccccc23)CC1 0
CC(C)Cc1nnc(NC(=O)CSc2nc(=O)cc(N)n2-c2ccccc2)s1 0
O=C(Nc1cccc(-c2nnc(-c3ccccc3)o2)c1)C1CCCO1 (centres undefined) 0
COc1cccc(C(=O)NCc2cn3ccsc3n2)c1 0
O=c1c2c(nc3c(-c4ccc(Cl)cc4)c[nH]n13)CCCC2 0
CCOC(=O)c1c(NC(=S)Nc2ccccc2)sc2c1CCCCC2 0
COc1ccc(NC(=O)Nc2ccccc2OC)cc1 0
Cn1c(-c2sc3ccccc3c2Cl)n[nH]c1=S 0
CC(C)NC(=S)N/N=C/c1cc(Br)ccc1O 0
O=C(NC(=S)Nc1ccc(Cl)cn1)c1cccs1 0.5
Cc1ccc(C2CC2C(=O)NNC(=S)Nc2ccc(Cl)cc2)cc1 (centres undefined) 0
C=CCOc1cccc(C2C(C(=O)c3ccc(C)o3)=C(O)C(=O)N2c2nccs2)c1 (centres undefined) 3
CCCCN(C)CC(O)Cn1cc(/C=C/C(=O)c2cccs2)c2ccccc21 (centres undefined) 3
COC(=O)Cn1c(CN2CCc3ccccc3C2)nc2c1c(=O)n(C)c(=O)n2C 0
Cc1ccc2c(CC(=O)NC3CCCc4ccccc43)coc2c1 (centres undefined) 0
O=C1NC(=S)/C(=C\c2ccc(-c3ccccc3Cl)o2)S1 3
O=C(O)CCCCCNc1nc2ncn(Cc3ccccc3)c2c(=O)[nH]1 0
O=C(NC(=S)Nc1ccccc1N1CCCC1)c1ccc(-c2cccc([N+](=O)[O-])c2)o1 0
O=C(CSCc1ccc(Br)cc1)N=Nc1c(O)[nH]c2ccccc12 0
Cc1ccccc1C(=O)N/N=C/c1ccc([N+](=O)[O-])s1 0
COc1ccc2cc(C(=O)Nc3ccccc3)sc(=O)c2c1OC 0
O=C1C2C3C=CC(C3)C2C(=O)N1/N=C/c1cn(Cc2ccccc2)c2ccccc12 (centres undefined) 0
COCC(=O)/C=C1\Sc2ccccc2N1C 0
CCCOc1nc2c(c(=O)n(C)c(=O)n2C)n1Cc1cccc2ccccc12 -0.5
CCOc1ccccc1OCCCCCc1c(C)n[nH]c1C 0
Cc1nnc(NC(=O)c2ccco2)s1 0
CCCc1cc(=O)n2[nH]c(-c3ccc(Br)cc3)cc2n1 0
CCC(=O)Nc1nc2ccc3nc(C)sc3c2s1 0
O=[n+]1c2c(n([O-])c3cc(F)c(N4CCCC4)cc31)CCCC2 3
Cc1cc(CC(C)C)n(-c2nc3ccccc3c(=O)n2OCC(N)=O)n1 0
COC(=O)COn1c(SC(C)C)nc2ccccc2c1=O 0
CCOC(=O)C1CCCN(C(=O)c2cc(-c3ccccc3)on2)C1 (centres undefined) 0
CCOc1ccc(Nc2ncnc(N)n2)cc1 1.5
CCNC(=O)NC(=O)COC(=O)CCCSc1nc2ccccc2[nH]1 0
O=C1C(Cl)=C(N2CCOCC2)C(=O)N1c1cccc(Cl)c1 0
Cc1ccc(-n2c(CSc3nc(C)cc(C)n3)nnc2SCC(=O)NCc2ccco2)cc1 0
O=C(CSc1nc(-c2ccccc2)cc(C(F)(F)F)n1)NCCN1CCOCC1 0
O=C(COC(=O)C1CC(=O)N(Cc2ccccc2)C1)Nc1ccc2c(c1)OCO2 (centres undefined) 0
Nc1sccc1C(=O)c1ccccc1 0
S=C(Nc1ccccc1)Nc1cc(Cl)ccc1Oc1ccccc1 0
CC(C)N=c1scc(-c2cccs2)n1/N=C/c1ccc(O)c(O)c1O 0
CCCOc1cccc(C(=O)NC(=S)Nc2cccc(C(F)(F)F)c2)c1 0
O=C(Cc1ccccc1)Nc1nc(-c2cccs2)cs1 0
CNC(=S)N/N=C(\C)c1ccc(C)c(C)c1 0
Cc1c(Cl)cccc1NC(=S)/C(=C(\[O-])c1ccc(Cl)s1)[n+]1ccccc1 0
CC1(C)CC(=O)C2=C(C1)NC(SCC(=O)Nc1ccccc1)=C(C#N)C2c1ccco1 (centres undefined) 0
O=C(CCCc1nc(-c2ccc(Cl)cc2)no1)N1CCOCC1 0
O=C(NC(=S)Nc1nc2c(s1)CCCC2)c1ccc(C(=O)c2ccccc2)cc1 0
CNC(=S)N1CCN(c2ccc(OC)cc2)CC1 0
O=C(COc1ccccc1F)NC1CCN(Cc2ccccc2)CC1 0
Cc1ccccc1NC(=S)NC(=O)c1cc(-c2ccccc2)nc2ccccc12 0
COC(=O)c1c(NC(=S)NC(=O)c2ccco2)sc2c1CCCC2 0
CCN(CC)C(=S)SCC(=O)Nc1nc(=O)c2ccccc2s1 0
CC(C)C(C)(C#N)NC(=O)CSc1ncnc2sc(-c3ccccc3)cc12 (centres undefined) 0
Cc1ccccc1Cn1c(-c2cncs2)nc2ccccc21 0
O=S(=O)(Cc1ccccc1)N1CCc2ccccc21 3
O=C(CCS(=O)NCc1ccccc1)NCc1ccccc1 (centres undefined) 0
O=C(NCCN1CCN(C(=O)Nc2ccccc2)CC1)Nc1ccccc1 0
COC(=O)c1c(NC(=S)Nc2ccc(F)cc2[N+](=O)[O-])sc2c1CCCCC2 0
O=C(CSc1nc(-c2ccc(F)cc2)cs1)N1CCOCC1 0
Cc1ccc(-c2c(C)sc(NC(=O)C3C4CCC(O4)C3C(=O)O)c2C(=O)OC(C)C)cc1 (centres undefined) 0
Cc1ccc(N=Cc2cc3c(cc2O)OC(N)=C(C#N)C3c2ccccc2)cc1 (centres undefined) 0
CC(/C=C/c1ccccc1)=N/NC(=O)c1cc([N+](=O)[O-])cc([N+](=O)[O-])c1 0
O=C(Nc1ccc(O)c(-c2nc3ccccc3s2)c1)C1=COCCO1 0
CCc1ccc2c(c1)C1(NN=C(c3ccc(C)cc3)S1)C(=O)N2 (centres undefined) 0
